Screening data: PubChem, National Center for Advancing Translational Sciences (NCATS)
An excerpt weighted towards active compounds, which were near 7.8% of everything screened.
VACV mCherry inh: inhibitors of vaccinia virus infection (mCherry reporter signal) | Vaccinia virus mCherry reporter infection, fluorescence | Potency, µM (series often up to 36.5 µM), for inactives: top-dose activity change, negative = inhibition, hits mostly inhibitors | 0.63% of 310,000 active | AID 720579; calls by dose curve; tested in A549 cells; further: potency means the concentration at half of the fitted maximal effect; nearly all actives have a fitted effect of over 35% in size
HCMV inh: blocks human cytomegalovirus replication; HFF cells, HCMV-luciferase reporter, 72 h; hits give low values; activity change, negative = inhibition, % at 57.5 µM; 4.5% of 410,000 active; AID 1259415; in the data active means activity change below about -60%; inconclusive means no clear call, values can overlap the other calls; inactive means above about -39%
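Two-dose cell screen: HFF monolayers treated with compounds and infected with luciferase-expressing HCMV at 1 PFU/cell, 72 h at 37C, then lysed for luciferase measurement.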
Vaccinia Venus: inhibitors of vaccinia virus (Venus reporter). Vaccinia virus Venus reporter expression, fluorescence. Potency, µM (titrated, usually from 36.5 µM), for inactives: at the top dose activity change, negative = inhibition, most hits filed as inhibitors. 0.46% of 330,000 active. AID 720580; calls by dose curve; tested in A549 cells; further: potency means the concentration at half of the fitted maximal effect; nearly all actives have a fitted effect of over 30% in size
MARV entry inh: Marburg virus entry inhibition. Marburg virus pseudotyped entry inhibition, cell reporter. Potency, µM (titrated, usually from 37.8 µM), inactives show top-dose activity change, negative = inhibition, actives largely listed as inhibitors. 1.8% of 300,000 active; calls by dose curve; tested in HEK293 cells; further: potency means the concentration at half of the fitted maximal effect
Lassa entry inh: Lassa virus entry inhibition; 1.2% of 300,000 active; Potency, µM (highest dose often 37.9 µM), for the others: at the top dose activity change, negative = inhibition, hits mostly inhibitors; Lassa virus pseudotype entry inhibition, cell reporter; calls by dose curve; tested in HEK293 cells; further: potency means the concentration at half of the fitted maximal effect; nearly all actives have a fitted effect of over 50% in size
HCV inhibitor: HCV inhibition | 3.4% of 340,000 active | Potency, µM (doses to about 41.8 µM), without a hit: at the highest dose activity change, negative = inhibition, usual class: inhibitors | Huh7.5.1 HCVcc-Cre infection, luciferase reporter, 44 h; active means well fitted inhibition curve with a large enough effect; inconclusive means small, poorly fitted or top-dose-only effect, or another doubt; inactive means no such curve, though single readings can be large or run the other way; further: potency means the concentration at half of the fitted maximal effect
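HCVcc-Cre virus at an moi near 0.5 was added right after compound to cells cultured 4 h from seeding (1,000 cells/well). Luciferase activity was determined 44 h later, 15 min after substrate addition at RT.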
* = called active by the depositor; i = inactive; ? = inconclusive; · = not tested or not shown; [ ] = dose if it differs, or a comment. On the % scale 0 is the no-effect control and ±100 the full control effect.

SMILES | VACV mCherry inh | HCMV inh | Vaccinia Venus | MARV entry inh | Lassa entry inh | HCV inhibitor
[O-]/C(=C(\C(=S)Nc1ccc(SC(F)F)cc1)[n+]1ccccc1)c1ccc(Cl)cc1Cl | i | -63* | -15% | ? | ? | 13µM*
COc1cc2c(O)c3c(c(-c4ccc5c(c4)OCO5)c2cc1OC)C(=O)OC3 | ? | -96* | ? | 2.3µM* | 3.7µM* | ?
O=C(CSCC(=O)N1CCN(c2ccccc2)CC1)Nc1nc(-c2ccc(Cl)s2)cs1 | ? | -13 | ? | 0% | · | 6.3µM*
O=CNC1CCCc2c1[nH]c1ccc(Cl)cc21 (stereo not given) | -15% | ? | -2% | ? | ? | 7.1µM*
COc1ccc(CN(C)Cc2c(O)ccc3ccccc23)cc1 | -26% | 18 | -10% | 2%[46.1 µM] | 15%[46.1 µM] | 2%
Cc1nc(NC(=O)C2CC2)sc1C(=O)Nc1cccc(Cl)c1 | i | 26 | -21% | -14%[46.1 µM] | ? | -14%
N#CC1=C(N)n2c(s/c(=C\c3cccs3)c2=O)=C(C#N)C1c1cccs1 (stereo not given) | i | 27 | 7% | · | · | 0.5µM*
Cc1cc(C)c(NC(=O)CSc2nc(COc3ccccc3)nc3ccccc23)c(C)c1 | 11µM* | 12 | ? | ? | ? | 4%
CCCCN(C)CCNC(=O)c1ccc2c(c1)NC(=O)CN2 | -5% | 2 | -9% | · | 26%[46.1 µM] | ·
COC(=O)[C@@H]1CC23C(=NC(c4ccc([N+](=O)[O-])cc4)=C(C(F)(F)F)[C@@H]2N(C)c2ccccc23)N1C(C)=O (stereo not given in full) | · | · | · | 8%[14.2 µM] | · | ·
Cc1ccc(C)c2c3c([nH]c12)-c1nonc1CC3 | · | -8 | -11% | 10% | -8% | 10µM*
O=C(CN(c1ccc(Cl)cc1)S(=O)(=O)c1ccc(Cl)c([N+](=O)[O-])c1)NCCc1ccc(F)cc1 | ? | 25 | -8% | 2% | -1% | ?
Cc1cccc(CN2C(=O)c3ccccc3Sc3ccc(C(=O)NC4CCCCC4)cc32)c1 | -19% | 10 | -7% | · | 0%[46.1 µM] | ·
CCCNc1nc(NCc2ccccc2OC)c2cnn(C)c2n1 | -24% | -33 | -15% | · | -10%[46.1 µM] | ·
CN(C(=O)c1sc2nc(N3CCOCC3)c3c(c2c1N)CCCC3)c1ccccc1 | -24% | ? | -20% | ? | 3.5µM* | 11µM*
CC1CCN(C(=O)c2cc(Cl)ccc2NC(=O)c2ccco2)CC1 | 2% | -60* | -9% | -9%[46.1 µM] | · | -13%
CCCCNC(=O)C1CCCN(Cc2nc(-c3ccc(Cl)cc3)oc2C)C1 (stereo not given) | ? | 2 | ? | 11%[46.1 µM] | -6%[46.1 µM] | ·
CCCCCc1c(-c2cccc(F)c2)ncn1CCc1ccccc1OC | -24% | ? | -20% | · | · | ·
CCN(CC)C(=O)Oc1ccc(Br)c2ccccc12 | -14% | -30 | -1% | ? | ? | ?
c1ccc(CNc2nc(-c3cccnc3)nc3ccccc23)cc1 | · | -37 | · | · | · | ?
CCOc1cc(CNCCO)cc(Br)c1OCc1cccs1 | -22% | ? | ? | ? | -25% | 5.6µM*
COc1ccc(CN2C(=O)C(n3cccc3)c3cc(F)ccc32)cc1 (stereo not given) | · | -18 | · | · | · | ·
CCOC(=O)NNc1ccccc1 | -24% | 35 | 3% | ? | 0% | 14%
CCCN1CCN(C(=O)C2CCN(c3nnc(C)c4c(C)n(-c5ccc(C)cc5)nc34)CC2)CC1 | · | ? | · | · | · | 2.2µM*
CCOC(=O)c1ccc(-c2c(-c3ccccc3OC)oc3ccccc23)cc1F | i | -1 | 5% | · | · | -10%
SMILES | VACV mCherry inh | HCMV inh | Vaccinia Venus | MARV entry inh | Lassa entry inh | HCV inhibitor
CCN1CCCC1CNC(=O)c1ccc2c(c1)NC(=O)/C(=C\c1ccc(OC)c(OC)c1)S2 (stereo not given) | · | 0 | · | · | · | 0.79µM*
O=C1CCCC2=C1Sc1ccc(Cl)cc1N2 | · | -27 | · | · | · | 11µM*
O=C(NCc1ccccc1)c1ccc2c(c1)N(Cc1ccccc1F)C(=O)c1ccccc1S2=O (stereo not given) | -14% | -31 | -7% | ? | -5%[46.1 µM] | ·
CCO[C@H]1OC(C(=O)NCc2nc3ccccc3[nH]2)=C[C@@H](C)[C@@H]1CCCO | i | -62* | -3% | · | · | ?
O=C1CN(C(=O)/C=C/c2ccc(Cl)cc2Cl)CCN1 | -9% | 13 | -3% | ? | 2%[46.1 µM] | -1%
Cc1ccccc1OCc1nc2ccccc2c(=O)n1/N=C/c1cn[nH]c1-c1ccccc1 | ? | -16 | ? | 16µM* | 10µM* | ?
Cc1nn(CC(=O)NCCc2ccccc2)c(=O)c2nn(-c3ccccc3)c(C)c12 | -16% | 45 | -19% | · | 16%[46.1 µM] | ·
CCOC(=O)c1cnc(-n2nc(C)cc2C)nc1Nc1ccc(C)cc1 | -17% | 26 | -4% | ? | 11% | 5%
COc1cc2c(cc1NC(=O)CCC(=O)O)oc1ccccc12 | -6% | -5 | -8% | 15%[46.1 µM] | -3%[46.1 µM] | ?
CCOc1ccc(C(=O)N/N=C(\c2ccccc2)c2ccccn2)cc1 | 11µM* | -99* | ? | ? | 7.1µM* | 10µM*
CCOc1ccc(-n2c(Cc3ccccc3)nnc2SCc2nc(-c3ccccc3C)no2)cc1 | -11% | 2 | -12% | -15%[46.1 µM] | 1%[46.1 µM] | ·
Cc1ccc(Cl)c(OCC(=O)Nc2ccc3c(c2)OCCO3)c1 | -13% | 73 | -6% | ? | 80%[14.3 µM] | 10µM*
COc1ccc(C=NNC(=S)NN=Cc2ccc(OC)c(OC)c2)cc1OC | -24% | -102* | -5% | ? | ? | -21%
Cc1c(C(=O)N2CCCC2)sc2ncnc(NCCc3ccccn3)c12 | -13% | · | -8% | · | · | ·
Cc1cc(C(=O)NC2CCCc3c2cnn3-c2ccc(C(C)(C)C)cc2)nn1C (stereo not given) | -29% | -78* | -29% | ? | ? | 7.1µM*
CCC1(C)Cc2c(sc3nnn(CC(=O)Nc4ccccc4)c(=O)c23)CO1 (stereo not given) | · | -39 | · | -2% | -15% | -27%
c1ccc(CN2CCC3(CC2)Nc2ccccc2CO3)cc1 | · | 0 | · | -19% | -1% | -3%
Cc1ccc(C)c(N(C)S(=O)(=O)c2ccc3[nH]cc(C(=O)NC4CCCC4)c(=O)c3c2)c1 | ? | -75* | ? | · | -6%[46.1 µM] | ·
